Here are results for 17 molecules from PubChem BioAssay (NCI).

A short description of experiment [1]: NCI Yeast Anticancer Drug Screen. Data for the rad50 strain (AID 155).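 Further: 0% = growth of vehicle-only cultures of the same strain.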 The conditions noted are these: S. cerevisiae rad50 strain growth inhibition, active compounds read high. The essentials: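 Vehicle-treated cultures provide the reference for the growth inhibition reported for compound-exposed, repair-deficient yeast.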
The nature of experiment [2]: NCI Yeast Anticancer Drug Screen. Data for the mec2-1 strain (AID 157). Conditions: S. cerevisiae mec2-1 strain, active compounds read high. The procedure, abridged: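 Using mec2-1 yeast: add compound, measure growth, express inhibition versus vehicle-treated cultures.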
Experiment [3] in a line: NCI Yeast Anticancer Drug Screen. Data for the sgs1 mgt1 strain (AID 161).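 Further: 0% = growth of cultures given vehicle only.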 Conditions: S. cerevisiae sgs1 mgt1 strain, active compounds read high. The procedure, abridged:
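Compounds are added to genetically altered yeast, and growth is compared with cultures given vehicle alone to give percent inhibition.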

Experiment [4] in a line: NCI Yeast Anticancer Drug Screen. Data for the cln2 rad14 strain (AID 165).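 Further: 0% = growth equal to vehicle treated cultures.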 Conditions: S. cerevisiae cln2 rad14 strain, active compounds read high. The essentials:
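Yeast strain cln2 rad14, bearing defects in cell cycle control and DNA repair, serves as the test system; values reflect growth inhibition compared with vehicle.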

A short description of experiment [5]: NCI Yeast Anticancer Drug Screen. Data for the bub3 strain (AID 167). The conditions noted are these: S. cerevisiae bub3 mutant strain, active compounds read high. The essentials:
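Mutant yeast screening strain plus compound; vehicle-treated cultures serve as the 0% inhibition reference.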

Experiment [6] is described as follows: NCI Yeast Anticancer Drug Screen. Data for the mlh1 rad18 strain (AID 175). The conditions noted are these: S. cerevisiae mlh1 rad18 strain growth inhibition, active compounds read high. The procedure, abridged: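 Steps: expose repair-defective yeast to compound; measure growth; express inhibition against vehicle-treated controls.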
The mark [7] stands for this setting: at 5.0 µM (retest, dose inferred, filed as 0.5).
Setting [8] is: at 50.0 µM (retest, dose inferred, filed as 5.0).

“And” between values parts separate entries of the source, which are not always exact repeats. Equal entries are not always repeated. About 79,000 compounds went through this panel and 15% of them were active in at least one assay; those are over-represented in the sample as a whole. Values without a mark were called inactive. The source made the active and inactive calls. No stated cut-off is given here; in the data, active means growth inhibition above about 70%; inactive means the rest.

Regarding `O=[N+]([O-])/C=C/c1cccs1`, the growth inhibition was 95% (active) in experiment [1] (setting [7]); 98% (active) in experiment [1] (setting [8]); 33% in experiment [2] (setting [7]); 99% (active) in experiment [2] (setting [8]); 69% in experiment [3] (setting [7]); 100% (active) in experiment [3] (setting [8]). For the same molecule, the growth inhibition in experiment [4] (setting [7]) is 16%; in experiment [4] (setting [8]), 99% (active); in experiment [5] (setting [7]), 48%; in experiment [5] (setting [8]), 100% (active); in experiment [6] (setting [7]) it was 4%; in experiment [6] (setting [8]), 98% (active).

On to `CC(=O)O[C@H]1C(=O)[C@@]2(C)C(C(OC(=O)c3ccccc3)[C@]3(O)CC(OC(=O)[C@H](OC(=O)CCC(=O)O)C(NC(=O)c4ccccc4)c4ccccc4)C(C)=C1C3(C)C)C1(OC(C)=O)COC1C[C@@H]2O` (some centres undefined), for which the growth inhibition is 12.9% and 26.6% in experiment [1] (at 50.0 µM); 10.1% and 18.2% in experiment [2] (at 50.0 µM); -19.2% and -19.7% in experiment [3] (at 50.0 µM); -15.8% and -13.2% in experiment [4] (at 50.0 µM); -6.95% and -15.3% in experiment [5] (at 50.0 µM).

Consider `C=CC(=O)OCCOCc1ccccc1`, for which the growth inhibition is 4% in experiment [1] (setting [7]); 29% in experiment [1] (setting [8]); -3% in experiment [2] (setting [7]); 12% in experiment [2] (setting [8]); -1% in experiment [3] (setting [7]); 27% in experiment [3] (setting [8]). For the same molecule, the growth inhibition in experiment [4] (setting [7]) was -2%; in experiment [4] (setting [8]), -12%; in experiment [5] (setting [7]), 1%; in experiment [5] (setting [8]), 12%; in experiment [6] (setting [7]) it was -32%; in experiment [6] (setting [8]) it was 18%.

For `S=c1[nH]c(=S)c2[nH]c(=S)[nH]c2[nH]1`, the growth inhibition in experiment [1] (setting [7]) was -1%; in experiment [1] (setting [8]), 0%; in experiment [2] (setting [7]), 2%; in experiment [2] (setting [8]) it was 6%; in experiment [3] (setting [7]), 5%; in experiment [3] (setting [8]), 11%. Further, the growth inhibition is -13% in experiment [4] (setting [7]); -13% in experiment [4] (setting [8]); 6% in experiment [5] (setting [7]); 6% in experiment [5] (setting [8]); -23% in experiment [6] (setting [7]); -23% in experiment [6] (setting [8]).

As to `CC(=O)Nc1ccc(/C=N/NC(=S)NCC(C)C)cc1`, the growth inhibition is 4% in experiment [1] (setting [7]); 10% in experiment [1] (setting [8]); 2% in experiment [2] (setting [7]); 3% in experiment [2] (setting [8]); -1% in experiment [3] (setting [7]); 7% in experiment [3] (setting [8]). The growth inhibition in experiment [4] (setting [7]) was 11%; in experiment [4] (setting [8]), -8%; in experiment [5] (setting [7]) it was 5%; in experiment [5] (setting [8]) it was 9%; in experiment [6] (setting [7]), -1%; in experiment [6] (setting [8]) it was -4%.

`CCSC(=O)c1ccc([N+](=O)[O-])o1`: the growth inhibition in experiment [1] (setting [7]) was 20%; in experiment [1] (setting [8]), 99% (active); in experiment [2] (setting [7]) it was 6%; in experiment [2] (setting [8]), 100% (active); in experiment [3] (setting [7]) it was 31%; in experiment [3] (setting [8]), 100% (active). Further, the growth inhibition was 9% in experiment [4] (setting [7]); 99% (active) in experiment [4] (setting [8]); 13% in experiment [5] (setting [7]); 100% (active) in experiment [5] (setting [8]); -9% in experiment [6] (setting [7]); 99% (active) in experiment [6] (setting [8]).

On to `O=C(CO)NCCO`, for which the growth inhibition was 1% in experiment [1] (setting [7]); 0% in experiment [1] (setting [8]); 3% in experiment [2] (setting [7]); 5% in experiment [2] (setting [8]); -2% in experiment [3] (setting [7]); 2% in experiment [3] (setting [8]). Besides, the growth inhibition in experiment [4] (setting [7]) is 5%; in experiment [4] (setting [8]) it was -2%; in experiment [5] (setting [7]) it was 5%; in experiment [5] (setting [8]), -5%; in experiment [6] (setting [7]), 0%; in experiment [6] (setting [8]), 2%.

With `CCC(CC)(c1ccccc1)C(O)c1ccccc1` (centres undefined), the growth inhibition in experiment [1] (setting [7]) was 11%; in experiment [1] (setting [8]), 94% (active); in experiment [2] (setting [7]) it was -1%; in experiment [2] (setting [8]), 98% (active); in experiment [3] (setting [7]), 6%; in experiment [3] (setting [8]) it was 98% (active). Moreover, the growth inhibition in experiment [4] (setting [7]) was 7%; in experiment [4] (setting [8]), 95% (active); in experiment [5] (setting [7]), 6%; in experiment [5] (setting [8]) it was 94% (active); in experiment [6] (setting [7]), 2%; in experiment [6] (setting [8]), 96% (active).

Consider `COCc1c(C#N)c(Cl)nc(C)c1[N+](=O)[O-]`, for which the growth inhibition in experiment [1] (setting [7]) was 14%; in experiment [1] (setting [8]) it was 76% (active); in experiment [2] (setting [7]) it was 7%; in experiment [2] (setting [8]), 90% (active); in experiment [3] (setting [7]) it was 14%; in experiment [3] (setting [8]), 94% (active). Also, the growth inhibition in experiment [4] (setting [7]) is 2%; in experiment [4] (setting [8]), 94% (active); in experiment [5] (setting [7]) it was 8%; in experiment [5] (setting [8]) it was 97% (active); in experiment [6] (setting [7]), 0%; in experiment [6] (setting [8]) it was 94% (active).

For `C/C(=N\NC(=S)N(C)C)c1ccccn1`, the growth inhibition in experiment [1] (setting [7]) is 94% (active); in experiment [1] (setting [8]), 98% (active); in experiment [2] (setting [7]) it was 92% (active); in experiment [2] (setting [8]) it was 99% (active); in experiment [4] (setting [7]) it was 91% (active); in experiment [4] (setting [8]) it was 97% (active). Besides, the growth inhibition in experiment [4] (at 50.0 µM) was 89.3% (active); in experiment [5] (setting [7]) it was 95% (active); in experiment [5] (setting [8]), 99% (active); in experiment [5] (at 50.0 µM) it was 88.7% (active); in experiment [6] (setting [7]), 95% (active); in experiment [6] (setting [8]) it was 98% (active).

As to `CCOS(=O)(=O)CC(C)(C)C`, the growth inhibition in experiment [1] (setting [7]) is 7%; in experiment [1] (setting [8]) it was 92% (active); in experiment [2] (setting [7]), 3%; in experiment [2] (setting [8]), 80% (active); in experiment [4] (setting [7]), -1%; in experiment [4] (setting [8]), 13%. Further, the growth inhibition in experiment [5] (setting [7]) was 4%; in experiment [5] (setting [8]), 68%; in experiment [6] (setting [7]), -21%; in experiment [6] (setting [8]), 86% (active).

For `CCC(C)(C)N(CC(=O)O)CC(=O)O`, the growth inhibition was -6% in experiment [1] (setting [7]); -1% in experiment [1] (setting [8]); 2% in experiment [2] (setting [7]); -5% in experiment [2] (setting [8]); 2% in experiment [3] (setting [7]); -1% in experiment [3] (setting [8]). Moreover, the growth inhibition in experiment [4] (setting [7]) is 4%; in experiment [4] (setting [8]), -2%; in experiment [5] (setting [7]), 3%; in experiment [5] (setting [8]) it was -1%; in experiment [6] (setting [7]), -6%; in experiment [6] (setting [8]), 17%.

Turning to `NCCCNCCCCNCCCN`, the growth inhibition in experiment [1] (at 50.0 µM) was 14.1% and -12.6%; in experiment [2] (at 50.0 µM), 30.6% and -27.4%; in experiment [3] (at 50.0 µM), 14.2% and -14.9%; in experiment [4] (at 50.0 µM), 8.5% and -10.2%; in experiment [5] (at 50.0 µM), 28% and -15.6%; in experiment [6] (at 50.0 µM), 19.6% and 3%.

Regarding `CC(=O)C1CC(CC(=O)O)C1(C)C` (centres undefined), the growth inhibition in experiment [1] (at 50.0 µM) is 4.65% and 10.1%; in experiment [2] (at 50.0 µM), -7.25% and 9.75%; in experiment [3] (at 50.0 µM), -4.4% and 12.5%; in experiment [4] (at 50.0 µM), 13.9% and 10.6%; in experiment [5] (at 50.0 µM), -1.6% and 4.9%; in experiment [6] (at 50.0 µM), 3.3% and 14.9%.

In the case of `S=c1sc2ccccc2n1CCNc1ccccc1`, the growth inhibition in experiment [1] (setting [7]) is 8%; in experiment [1] (setting [8]), 90% (active); in experiment [3] (setting [7]) it was 4%; in experiment [3] (setting [8]), 98% (active); in experiment [4] (setting [7]) it was 7%; in experiment [4] (setting [8]), 25%. Besides, the growth inhibition in experiment [5] (setting [7]) was 6%; in experiment [5] (setting [8]) it was 92% (active); in experiment [6] (setting [7]) it was -10%; in experiment [6] (setting [8]), 64%.

Take `CC(C)NC(=O)C(C)O` (centres undefined): the growth inhibition in experiment [1] (setting [7]) was 4%; in experiment [1] (setting [8]), 14%; in experiment [2] (setting [7]), 1%; in experiment [2] (setting [8]), 2%; in experiment [3] (setting [7]) it was 2%; in experiment [3] (setting [8]), 5%. The growth inhibition in experiment [5] (setting [7]) is 6%; in experiment [5] (setting [8]) it was -2%; in experiment [6] (setting [7]) it was 2%; in experiment [6] (setting [8]), 10%.

On to `CSS(C)(=O)=O`, for which the growth inhibition is 59% in experiment [1] (setting [7]); 98% (active) in experiment [1] (setting [8]); 6% in experiment [2] (setting [7]); 99% (active) in experiment [2] (setting [8]); 10% in experiment [3] (setting [7]); 99% (active) in experiment [3] (setting [8]). The growth inhibition is -4% in experiment [4] (setting [7]); 98% (active) in experiment [4] (setting [8]); -1% in experiment [5] (setting [7]); 99% (active) in experiment [5] (setting [8]); 3% in experiment [6] (setting [7]); 95% (active) in experiment [6] (setting [8]).
